# Inconclusive results are not listed. Calls of active or inactive are those of the source. How the source made its calls: active means hit-call score of the fitted dose curve at least 0.9, where 1 is the maximum; inconclusive means response in the unintended direction; inactive means score below 0.9.
# What was measured:
# [1] = molecular target: human Orphanin, Opioid Related Nociceptin Receptor 1 (ORL1), OPRL1 (gene 4987) (UniProt P41146); experiment: NVS_GPCR_hORL1: NovaScreen (NVS) G Protein-Coupled Receptor Assay for human Orphanin, Opioid Related Nociceptin Receptor 1 (ORL1) (AID 2283283)
# Chain of human Orphanin, Opioid Related Nociceptin Receptor 1 (ORL1), OPRL1 (gene 4987) (P41146 whole entry, looked up): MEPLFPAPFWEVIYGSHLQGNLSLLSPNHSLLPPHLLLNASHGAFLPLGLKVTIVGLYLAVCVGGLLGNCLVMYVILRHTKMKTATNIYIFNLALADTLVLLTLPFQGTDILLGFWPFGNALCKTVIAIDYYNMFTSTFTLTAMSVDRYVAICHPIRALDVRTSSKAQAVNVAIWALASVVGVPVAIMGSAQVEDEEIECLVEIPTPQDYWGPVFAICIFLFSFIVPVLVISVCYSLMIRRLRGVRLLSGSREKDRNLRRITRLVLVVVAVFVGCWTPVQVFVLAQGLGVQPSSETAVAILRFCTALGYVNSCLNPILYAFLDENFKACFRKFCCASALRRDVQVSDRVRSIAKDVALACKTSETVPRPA
# Outline: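 Cell-free binding using HEK293-derived receptor protein: radioligand displacement measured by filter scintillation 1 hour after dosing. Primary testing at 25 uM in duplicate, followed by singleton concentration series up to 50 uM; DMSO served as negative control.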
# [2] = molecular target: rat Serotonin, 5-Hydroxytryptamine Receptor 1 (5HT1), Non-Selective Binding, Htr1a (gene 24473) (UniProt P19327); experiment: NVS_GPCR_r5HT1_NonSelective: NovaScreen (NVS) G Protein-Coupled Receptor Assay for rat Serotonin, 5-Hydroxytryptamine Receptor 1 (5HT1), Non-Selective Binding (AID 2283286)
# Chain of rat Serotonin, 5-Hydroxytryptamine Receptor 1 (5HT1), Non-Selective Binding, Htr1a (gene 24473) (P19327 whole entry, looked up): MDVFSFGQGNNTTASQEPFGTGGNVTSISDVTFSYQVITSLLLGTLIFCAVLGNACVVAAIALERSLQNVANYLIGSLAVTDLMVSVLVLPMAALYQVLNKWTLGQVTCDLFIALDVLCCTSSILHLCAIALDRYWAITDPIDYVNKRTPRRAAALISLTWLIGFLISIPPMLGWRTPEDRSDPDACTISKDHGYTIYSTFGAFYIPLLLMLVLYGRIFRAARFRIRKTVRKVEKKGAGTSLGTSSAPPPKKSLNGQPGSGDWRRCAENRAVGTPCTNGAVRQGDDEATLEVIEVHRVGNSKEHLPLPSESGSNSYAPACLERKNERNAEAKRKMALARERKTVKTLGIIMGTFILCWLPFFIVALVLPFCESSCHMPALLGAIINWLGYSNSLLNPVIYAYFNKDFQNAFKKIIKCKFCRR
# Outline: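 Binding of a radioligand to rat cortex membranes is read by filtration and scintillation counting after 1 h. Compounds were screened at 25 uM in duplicate. Actives were then titrated to a top of 50 uM. DMSO is the baseline.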
# [3] = tested on: rabbit Platelet Activating Factor Receptor (PAF), gene 100354046; experiment: NVS_GPCR_rabPAF: NovaScreen (NVS) G Protein-Coupled Receptor Assay for rabbit Platelet Activating Factor Receptor (PAF) (AID 2283287)
# Outline: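 Rabbit platelet membrane preparation; radioligand displacement read by filter-based scintillation counting 1 h after dosing, loss of signal versus DMSO. Primary screen in duplicate at 25 uM, actives followed up in concentration series.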
# [4] = molecular target: rat Adrenergic, Alpha 1, Non-selective Receptor (Adra1), Adra1a (gene 29412) (UniProt P43140); experiment: NVS_GPCR_rAdra1_NonSelective: NovaScreen (NVS) G Protein-Coupled Receptor Assay for rat Adrenergic, Alpha 1, Non-selective Receptor (Adra1) (AID 2283289)
# Chain of rat Adrenergic, Alpha 1, Non-selective Receptor (Adra1), Adra1a (gene 29412) (P43140 whole entry, looked up): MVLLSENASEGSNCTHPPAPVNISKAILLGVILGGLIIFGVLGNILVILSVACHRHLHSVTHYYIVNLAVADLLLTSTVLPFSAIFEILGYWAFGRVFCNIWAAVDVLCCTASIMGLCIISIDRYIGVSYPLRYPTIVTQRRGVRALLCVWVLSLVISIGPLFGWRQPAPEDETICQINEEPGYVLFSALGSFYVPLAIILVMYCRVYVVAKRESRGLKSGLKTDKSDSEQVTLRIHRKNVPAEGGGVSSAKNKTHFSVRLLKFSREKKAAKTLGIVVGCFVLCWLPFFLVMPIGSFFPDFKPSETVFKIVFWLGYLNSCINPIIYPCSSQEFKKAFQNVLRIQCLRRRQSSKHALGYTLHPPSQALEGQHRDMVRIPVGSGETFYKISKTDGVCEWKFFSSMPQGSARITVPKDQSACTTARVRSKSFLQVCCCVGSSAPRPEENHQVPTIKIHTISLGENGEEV
# Outline: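 Chemicals first screened in duplicate at 25 uM, then actives tested in concentration series up to 50 uM. Binding measured as displacement of radioligand from rat forebrain membrane receptors, 1 h, filtration with scintillation readout; DMSO baseline.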
# [5] = molecular target: guinea pig Bradykinin Receptor B2 (BK2), BDKRB2 (gene 100135486) (UniProt O70526); experiment: NVS_GPCR_gBK2: NovaScreen (NVS) G Protein-Coupled Receptor Assay for guinea pig Bradykinin Receptor B2 (BK2) (AID 2283292)
# Chain of guinea pig Bradykinin Receptor B2 (BK2), BDKRB2 (gene 100135486) (O70526 whole entry, looked up): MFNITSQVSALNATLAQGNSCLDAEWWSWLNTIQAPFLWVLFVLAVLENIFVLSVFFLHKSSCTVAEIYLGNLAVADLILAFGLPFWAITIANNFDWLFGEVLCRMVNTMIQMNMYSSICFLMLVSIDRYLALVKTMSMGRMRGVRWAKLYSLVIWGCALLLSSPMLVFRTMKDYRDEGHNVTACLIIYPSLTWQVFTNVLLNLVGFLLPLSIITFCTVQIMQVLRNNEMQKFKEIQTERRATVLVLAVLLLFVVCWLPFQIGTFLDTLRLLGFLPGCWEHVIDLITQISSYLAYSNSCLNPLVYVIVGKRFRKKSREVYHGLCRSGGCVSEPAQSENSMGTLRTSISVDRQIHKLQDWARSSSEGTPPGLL
# Outline: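 Guinea pig ileum membrane preparation incubated 1 h with radioligand and test chemical; bound counts measured after filtration. Primary duplicate screening at 25 uM, then singleton concentration series with a 50 uM top dose; DMSO as baseline.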
# [6] = molecular target: guinea pig Serotonin, 5-Hydroxytryptamine Receptor 4 (5HT4), HTR4 (gene 100135548) (UniProt O70528); experiment: NVS_GPCR_g5HT4: NovaScreen (NVS) G Protein-Coupled Receptor Assay for guinea pig Serotonin, 5-Hydroxytryptamine Receptor 4 (5HT4) (AID 2283294)
# Chain of guinea pig Serotonin, 5-Hydroxytryptamine Receptor 4 (5HT4), HTR4 (gene 100135548) (O70528 whole entry, looked up): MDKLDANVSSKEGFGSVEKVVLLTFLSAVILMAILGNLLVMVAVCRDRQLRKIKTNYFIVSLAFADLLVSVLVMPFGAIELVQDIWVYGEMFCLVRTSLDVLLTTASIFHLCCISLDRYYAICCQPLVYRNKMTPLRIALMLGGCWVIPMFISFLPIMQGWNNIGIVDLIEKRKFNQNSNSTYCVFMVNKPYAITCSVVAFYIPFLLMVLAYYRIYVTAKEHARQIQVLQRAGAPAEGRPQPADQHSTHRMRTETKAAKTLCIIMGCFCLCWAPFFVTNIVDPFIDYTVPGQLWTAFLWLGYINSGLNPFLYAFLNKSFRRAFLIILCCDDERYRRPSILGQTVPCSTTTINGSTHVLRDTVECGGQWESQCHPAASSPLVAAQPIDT
# Outline: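 Compounds first screened in duplicate at 25 uM, actives followed up in concentration series. Binding measured as displacement of specific radioligand from guinea pig striatal membranes, 1 h, filter-based scintillation read-out versus DMSO baseline.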
# [7] = molecular target: rat Serotonin, 5-Hydroxytryptamine Receptor (5HT), Non-Selective Binding, Htr1a (gene 24473) (UniProt P19327); experiment: NVS_GPCR_r5HT_NonSelective: NovaScreen (NVS) G Protein-Coupled Receptor Assay for rat Serotonin, 5-Hydroxytryptamine Receptor (5HT), Non-Selective Binding (AID 2283295)
# Chain of rat Serotonin, 5-Hydroxytryptamine Receptor (5HT), Non-Selective Binding, Htr1a (gene 24473) (P19327 whole entry, looked up): as the sequence (P19327 whole entry, looked up) above
# Outline: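 Rat cortex membrane preparation incubated 1 h with radioligand and test chemical; bound radioactivity counted after filtration. Screening began in duplicate at 25 uM with concentration-series follow-up; fitting relative to DMSO.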
# [8] = molecular target: rat Adrenergic, Alpha 1A Receptor (Adra1A), Adra1a (gene 29412) (UniProt P43140); experiment: NVS_GPCR_rAdra1A: NovaScreen (NVS) G Protein-Coupled Receptor Assay for rat Adrenergic, Alpha 1A Receptor (Adra1A) (AID 2283296)
# Chain of rat Adrenergic, Alpha 1A Receptor (Adra1A), Adra1a (gene 29412) (P43140 whole entry, looked up): as the sequence (P43140 whole entry, looked up) above
# Outline: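 Filter radiodetection after 1 h competitive binding on CEC-pretreated rat cortical membranes. Duplicate single-point screening at 25 uM; active chemicals retested across concentration series.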
smiles,measurement,setting,value
O=C(c1ccc(OCCN2CCCCC2)cc1)c1c(-c2ccc(O)cc2)sc2cc(O)ccc12,AC50,[1],0.982 µM (active)
same,AC50,[2],18.5 µM (active)
same,AC50,[3],12.1 µM (active)
same,AC50,[4],1.49 µM (active)
same,outcome,[5],inactive
same,AC50,[6],4.36 µM (active)
same,AC50,[7],5.24 µM (active)
same,AC50,[8],5.36 µM (active)
CC/C(=C(\c1ccccc1)c1ccc(OCCN(C)C)cc1)c1ccccc1,AC50,[1],9.83 µM (active)
same,outcome,[3],inactive
same,outcome,[5],inactive
C#C[C@]1(O)CC[C@H]2[C@@H]3CCc4cc(O)ccc4[C@H]3CC[C@@]21C,AC50,[6],2.64 µM (active)

# — PubChem BioAssay (EPA / NIEHS)
